Screening results from PubChem.
Mcl1-Bid inh = disrupts binding of human Mcl-1 to Bid peptide. Q07820. TR-FRET Mcl-1/Bid-Dy647 peptide binding, 1536-well. inhibition, % at 21.7 µM. 220,000 tested, 0.97% active. AID 1021;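 active means compounds that cut the binding signal by more than half at the single screening dose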;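 further: His-tagged Mcl-1 with europium anti-His antibody binding Bid BH3 peptide; 0% = Mcl-1 plus peptide wells and 100% = peptide-only wells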
NOD2 RIPK2 PPI = blocks binding of human NOD2 to RIPK2; O43353; CHO BLA complementation NOD2-RIPK2, CCF4 ratio; inhibition, % at 4.98 µM; 360,000 tested, 0.38% active; in the data active means inhibition above about 21%;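 further: 0% = vehicle only and 100% = reference blocker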
TLR4-MyD88 BLA = inhibitors of human TLR4-MyD88 binding; HeLa CL3-4 TLR4/MyD88 BLA complementation, FRET ratio; O00206+Q99836; 200,000 tested, 0.18% active; inhibition, % at 8.4 µM; AID 861; in the data active means inhibition above about 25%;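 further: 0% = vehicle and 100% = reference inhibitor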
Mcl-1 Bim block = human Bim-Mcl-1 interaction inhibition; Q07820; inhibition, % at 10 µM; 190,000 tested, 0.1% active; Bead-based flow cytometry, Bim peptide-Mcl-1 binding; in the data active means inhibition above about 40%;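 further: 0% = no compound tracer wells and 100% = peptide blocker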
Mcl1 Noxa PPI = Mcl-1/Noxa interaction inhibition | 220,000 tested, 1.5% active | TR-FRET Mcl-1/Noxa peptide binding, 2 h | inhibition, % at 21.7 µM | Q07820;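 active means compounds that cut the protein-peptide binding signal by more than 50% relative to plate controls in a single-dose test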;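 further: His-tagged Mcl-1 with rhodamine Noxa BH3 peptide and terbium anti-His antibody; 0% = Mcl-1 plus Noxa peptide wells and 100% = peptide-only wells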
TLR9-MyD88 inh = inhibitors of human TLR9-MyD88 binding; Q9NR96+Q99836; CHO BLA complementation TLR9-MyD88, CCF4 FRET ratio; inhibition, % at 4.98 µM; AID 504734; 340,000 tested, 0.21% active;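 active means inhibition above the mean over all tested compounds plus 3 SD, cut at about 21% in these data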;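 further: 0% = DMSO only wells and 100% = clavulanate BLA inhibitor control wells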
NOD2 RIPK2 conf = confirmation of human NOD2-RIPK2 interaction inhibitors; CHO cells, NOD2-RIPK2 BLA complementation, CCF4 FRET; AID 624370; shares compounds with NOD2 RIPK2 PPI; 1,200 tested, 70% active; inhibition, % at 4.98 µM;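 active means mean inhibition across replicates above a set limit taken from the earlier primary screen, cut at about 21% in these data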;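 further: 0% = DMSO-only wells and the high end = clavulanate BLA-blocked wells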
BLA counter = NOD2-RIPK2 counterscreen BLA reporter activity; inhibition, % at 4.98 µM; 1,200 tested, 57% active; shares compounds with NOD2 RIPK2 PPI; CHO BLA reporter, CCF4 FRET ratio; AID 624371;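 active means mean inhibition above the low-control mean inhibition plus three low-control SD, cut at about 11% in these data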;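 further: 0% = DMSO only wells and 100% = clavulanate high control wells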
* hit, by the source's call; x = no result given. This is a sample that favours compounds with a hit; in the whole collection about 1.8% have one here.

SMILES	Mcl1-Bid inh	NOD2 RIPK2 PPI	TLR4-MyD88 BLA	Mcl-1 Bim block	Mcl1 Noxa PPI	TLR9-MyD88 inh	NOD2 RIPK2 conf	BLA counter
COc1cc(/C=C/[N+](=O)[O-])ccc1OC(=O)c1cccnc1	x	22*	x	x	x	-1	86*	6
CCC1CN2CCc3cc(OC)c(OC)cc3C2CC1CC1NCCc2c1[nH]c1ccc(O)cc21 (stereo not given)	x	29*	x	x	x	-6	27*	0
CCOC(=O)[C@]12Cc3cc(C)ccc3[C@H]1N(C1CCCCC1)C(=O)c1ccccc12	x	56*	x	x	x	x	66*	0
CCOC(=O)[C@]12Cc3ccccc3[C@H]1N(C(C)C)C(=O)c1ccccc12	x	-6	x	x	x	x	x	x
COC1CC2C=C(C)C=CC=CC(=O)NC(c3ccccc3)CC=CCCC(O)CC(=O)C2=C1O (stereo not given)	x	67*	x	x	x	x	102*	79*
COC(=O)C1=C(c2cccc(C#N)c2)C[C@@H]2CC[C@H]1N2C(=O)NCCOc1ccc(OC)cc1	x	6	x	x	x	-2	x	x
CC1CCOC(=O)C=CC=CC(=O)OC2CC3OC4C5OC5(C)C(O)CC4(COC(=O)C1O)C2(C)C31CO1 (stereo not given)	x	28*	x	x	x	-4	21*	-5
CCOC(=O)[C@]12Cc3cc(Cl)ccc3[C@H]1N(C1CCCCC1)C(=O)c1cc(OC)ccc12	x	70*	x	x	x	x	66*	7
CCOC(=O)[C@]12Cc3c(cc(OC)c(OC)c3OC)[C@H]1N(C1CCCCC1)C(=O)c1ccccc12	x	28*	x	x	x	x	71*	2
COc1ccc2c(c1OC)CN1CCc3cc4c(cc3[C@H]1C2)OCO4	x	4	x	x	x	4	x	x
COC(=O)C1=C(c2cc3ccccc3s2)C[C@@H]2CC[C@H]1N2C(=O)NC1CCCCC1	x	-7	x	x	x	-2	x	x
O=C1NCN(c2ccccc2)C12CCN(C(c1nnnn1C1CCCC1)C1CC1)CC2 (stereo not given)	x	2	x	x	x	x	x	x
CCOC(=O)[C@]12Cc3cc(Cl)ccc3[C@H]1N(Cc1ccccc1)C(=O)c1ccccc12	x	-7	x	x	x	-3	x	x
C[C@]12CC[C@H](OC(=O)CCC(=O)O)CC1=CCC1C2CC[C@@]2(C)C1CC[C@@H]2OC(=O)CCC(=O)O (stereo not given in full)	x	-3	x	x	x	4	x	x
COc1ccc(CCC(=O)N2C[C@H]3C[C@@H](C2)c2cccc(=O)n2C3)cc1	x	-5	x	x	x	-7	x	x
Cc1nc(C)c(C(=O)NN=Cc2ccc(N(CCCl)CCCl)cc2)s1	x	-4	x	x	x	-3	x	x
Brc1ccc2c(c1)-n1nncc1CN(CC1CCCCC1)C2	x	-2	x	x	x	x	x	x
CCOC(=O)[C@]12Cc3ccc(C)cc3[C@H]1N(C1CCCCC1)C(=O)c1cc(OC)ccc12	x	58*	x	x	x	x	63*	1
COc1cc2c(cc1/C=C/[N+](=O)[O-])OCO2	5	40*	13	3	15	-5	65*	-5
COc1ccc(-n2c(O)c(C(C)=NCCN3CCNCC3)c(=O)[nH]c2=O)cc1	0	3	-5	-11	8	-3	x	x
CC1=CC2OC3CC4OC(=O)C=CC=CC(=O)OCCC(C)C(O)C(=O)OCC2(CC1)C4(C)C31CO1 (stereo not given)	x	23*	x	x	x	5	17	-4
CC(C)c1oc(=O)cc2c1[C@@H](O)[C@H]1OC(=O)[C@@]3(C)C[C@@H](O)[C@@H](O)[C@@]2(C)C13 (stereo not given in full)	-4	10	-11	0	13	-3	x	x
C[C@@H]1C(=O)O[C@@H]2[C@H](O)C34[C@@H]5OC(=O)C3(O[C@H]3OC(=O)[C@H](O)C34[C@H](C(C)(C)C)[C@H]5O)[C@@]12O (stereo not given in full)	2	-6	1	0	-14	-4	x	x
NC(=O)c1c(NC(=O)c2ccc(S(=O)(=O)N(CCCl)CCCl)cc2)sc2c1CCCCC2	-3	0	6	-3	4	-9	x	x
COC(=O)C1=C(C(=O)OC)SC2(S1)C(C(=O)OC)=C(C(=O)OC)Sc1c2ssc1=O	x	75*	x	x	x	2	76*	4
SMILES	Mcl1-Bid inh	NOD2 RIPK2 PPI	TLR4-MyD88 BLA	Mcl-1 Bim block	Mcl1 Noxa PPI	TLR9-MyD88 inh	NOD2 RIPK2 conf	BLA counter
O=C(Nc1ccc(Cl)cc1)O/N=C(\c1ccccc1)c1ccccn1	-22	0	-3	-2	17	4	x	x
CCOC(=O)[C@]12Cc3ccc(C)cc3[C@H]1N(C1CCCCC1)C(=O)c1ccccc12	x	52*	x	x	x	x	54*	1
CCOC(=O)[C@]12Cc3cc(OC)ccc3[C@H]1N(C)C(=O)c1cc(OC)ccc12	x	-1	x	x	x	x	x	x
CC1=CC2OC3CC4OC(=O)C=CC=CC(C(C)O)OCC(O)C5(C)OC5C(=O)OCC2(CC1O)C4(C)C31CO1 (stereo not given)	x	29*	x	x	x	0	17	-5
CCOC(=O)[C@]12Cc3cc(N(C)C)ccc3[C@H]1N(Cc1ccccc1)C(=O)c1ccccc12	x	23*	x	x	x	8	3	3
CC1CCN(C(CC(=O)c2ccccc2)C(=O)c2ccccc2)CC1 (stereo not given)	x	28*	x	x	x	0	12	-3
